CYP2C9 inhib: blockers of cytochrome P450 2C9 activity – biochemical, luminescence, ADME assay, primary screen. CYP2C9 Supersomes, luciferin-H conversion. inhibition, % at 5 µM. hit rate 20% among 96,000. AID 777, 2007;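 active = blocking of liver enzyme CYP2C9 beyond about 50% at 5 µM, limit read from the data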
CYP2C19 inh: blockers of cytochrome P450 2C19 activity – biochemical, luminescence, ADME assay, primary screen. P33261. CYP2C19 Supersomes, luciferin-H EGE luminescence, 30 min. inhibition, % at 5 µM. hit rate 21% among 96,000. AID 778, 2007;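 active = CYP2C19 inhibition above a set limit at 5 µM in the primary screen, cut at about 50% in these data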
Target sequence (P33261 whole entry, looked up): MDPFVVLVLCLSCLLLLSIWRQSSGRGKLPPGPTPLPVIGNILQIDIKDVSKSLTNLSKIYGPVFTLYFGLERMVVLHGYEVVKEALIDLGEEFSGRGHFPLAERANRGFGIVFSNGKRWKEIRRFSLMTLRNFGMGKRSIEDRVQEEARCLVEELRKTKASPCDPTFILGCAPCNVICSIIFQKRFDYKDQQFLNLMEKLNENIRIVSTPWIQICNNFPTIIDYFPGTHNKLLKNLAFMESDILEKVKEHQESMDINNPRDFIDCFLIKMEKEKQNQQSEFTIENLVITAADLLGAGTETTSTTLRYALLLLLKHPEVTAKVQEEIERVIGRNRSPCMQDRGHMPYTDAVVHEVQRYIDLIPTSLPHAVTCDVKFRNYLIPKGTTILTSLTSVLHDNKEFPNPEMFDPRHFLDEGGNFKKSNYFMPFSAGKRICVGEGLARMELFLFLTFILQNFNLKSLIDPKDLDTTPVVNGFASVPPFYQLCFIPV
Cav32 inh: Cav3.2 calcium influx blockers – cell-based, Fluo-4 calcium fluorescence, FDSS, MLSMR library, primary screen; Voltage-dependent T-type calcium channel subunit alpha-1H (Homo sapiens), O95180; Cav3.2-expressing cells; hits give low values; B-score at 10 µM; hit rate 4% among 100,000;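 active = single-dose well whose peak fluorescence ratio is a statistical outlier from its plate by either plate-standardised score or position-corrected B-score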
CYP2C19 act: human CYP2C19 activators, primary screen, biochemical, luminescence | activation factor at 5 µM | recombinant CYP2C19, luciferin-H EGE luminescence; hits give high values; 0 = fully inhibited enzyme, 1 = untreated enzyme | 96,000 tested, under 10 active | Cytochrome P450 2C19 (Homo sapiens), P33261;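 active = activation factor of at least 2 at 5 µM in the primary screen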
CYP2C9 act: human CYP2C9 activators, primary screen, biochemical, luminescence; Cytochrome P450 2C9 (Homo sapiens), P11712; recombinant CYP2C9, luciferin-H conversion; hits give high values; factor 1 = untreated enzyme, 0 = blocked; activation factor at 5 µM; hit rate 1.4% among 96,000; AID 1024, 2008;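 active = activation factor of 2 or more for CYP2C9 at a 5 µM dose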
Of the large screens only hits and unclear results are named; the others gave an inactive call. The list is not random: actives were taken first. Their share in the collection is about 27%.

CN(CC(=O)Nc1nc2ccccc2s1)S(=O)(=O)c1ccccc1	CYP2C19 inh 52
CCCC(=O)Nc1ccc(Br)c(Cl)c1	CYP2C19 inh 60 (no result: Cav32 inh)
Cc1ccc2[nH]c3c(c2c1)CN(C(=O)CN1CCSCC1)CC3	CYP2C19 inh 51
CCS(=O)CCSc1nc2ccccc2s1 (stereo not given)	none
CN1CCN(S(=O)(=O)c2cccc(S(=O)(=O)c3cccc(S(=O)(=O)N4CCN(C)CC4)c3)c2)CC1	CYP2C9 inhib 80
CCc1cccc(C)c1NC(=O)CN1C(=O)c2ccccc2S1(=O)=O	CYP2C19 inh 77
C=CCOC(=O)C1=C[C@H](c2coc3ccccc3c2=O)[C@@H](CCCO)[C@H](OCC)O1	none (no result: CYP2C9 inhib, CYP2C19 inh, CYP2C19 act, CYP2C9 act)
Cc1ccc(-c2cc(C(=O)NN=C3CCCC3)c3ccccc3n2)cc1	none
Cc1cc2ncn(C(=O)c3c(-c4ccccc4Cl)noc3C)c2cc1C	none
COc1ccc(C2CCCN2C(=O)Nc2cccc(C(C)=O)c2)cc1OC (stereo not given)	none
Cn1c(SCC(=O)NCc2ccccc2)nc2ccccc21	CYP2C9 act 4.5 (no result: Cav32 inh)
N#Cc1nc(-c2cccs2)oc1NCc1ccco1	CYP2C9 inhib 90, CYP2C19 inh 76
NS(=O)(=O)c1ccc(Cc2ncc(C(F)(F)F)cc2Cl)s1	none
O=C(COC(=O)c1cnccn1)c1ccc2c(c1)CCCC2	none
CCNc1oc(-c2cccc3ccccc23)nc1C#N	none
O=C(CCC(=O)c1cccs1)Nc1ccccc1F	CYP2C19 inh 52
CCN1CCN(C(=S)c2ccc(OCC(=O)Nc3ccc(OC)cc3)cc2)CC1	none (no result: CYP2C9 inhib, CYP2C19 inh, CYP2C19 act, CYP2C9 act)
C/C(=N\NC(=O)C1COc2ccccc2O1)c1cccs1 (stereo not given)	CYP2C19 inh 80
Cc1cc(C2C(=O)C(C(=O)c3ccc(Cl)cc3)C(=O)CC2(C)C)on1 (stereo not given)	none
CCOC(=O)/C=C1\NC(=O)C(C)S1 (stereo not given)	CYP2C9 act 2.1
Cc1ccc(-c2nnc(SCc3ccc(C#N)cc3)n2Cc2ccco2)cc1	none
Cc1cc(OCc2nc(-c3cccs3)no2)cc(C)c1Cl	CYP2C19 inh 50
O=C(CSc1nc2c(sc3ccccc32)c(=O)n1Cc1ccco1)NCC1CCCO1 (stereo not given)	CYP2C9 inhib 68.1, CYP2C19 inh 50.7
O=S(=O)(/N=C(/Nc1ccccn1)c1ccccc1)c1ccccc1	none
O=C(/C=C/c1cccs1)N1CCC2(CC1)Oc1ccc(Cl)cc1C(=O)C21CC(c2cccnc2)=NO1 (stereo not given)	none (no result: CYP2C9 inhib, CYP2C19 inh, CYP2C19 act, CYP2C9 act)
N#CC1=C(N)C2=C(N3CCCCC3)CCCC2C1(C#N)C#N (stereo not given)	CYP2C9 inhib 51
COc1ccc(Cl)c(S(=O)(=O)N2CCCC2)c1	CYP2C19 inh 80, CYP2C9 act 2.8 (no result: Cav32 inh)
CNC(=O)N(C1=NCC(C)(C)S1)c1ccc(F)c(Cl)c1	CYP2C9 inhib 51, CYP2C19 inh 91
CCOC(=O)c1sc(C)c2c1NC(C)(c1cccs1)NC2=O (stereo not given)	CYP2C9 inhib 63
O=C1CCc2cc(S(=O)(=O)N3CCC(C(=O)NC4CCCC4)CC3)ccc2N1	CYP2C9 inhib 52.5
Cc1ccc(C2CC(=O)NC(SCC(=O)Nc3nccs3)=C2C#N)cc1 (stereo not given)	CYP2C9 inhib 65
COC(=O)CN(c1cccc(F)c1)S(C)(=O)=O	none
O=C(CCN1CCc2ccccc2C1)Nc1cccc(F)c1	CYP2C19 inh 91.5
CNc1oc(-c2ccc(OCc3ccccc3)cc2)nc1C#N	CYP2C9 act 2.2 (no result: Cav32 inh)
CCn1c(CNC(=O)c2cccc(C)c2)nc2ccccc21	none
COc1cc(S(=O)(=O)Nc2c(C)cc(C)cc2C)ccc1Cl	none
COc1ccc(C(=O)Oc2ccc(=O)n(-c3ccccc3)n2)cc1	none
Cc1ccc(OCC(=O)NC2CCCC2)c(C)c1	none
O=C(Cn1ncnn1)OCc1ccccc1Cl	none
Cc1nc(NC(=O)CSc2ccccc2N)sc1C	CYP2C9 inhib 76.3
COc1cccc(C2C(=O)N(C3CCCCC3)CC(=O)N2Cc2ccc(F)cc2)c1 (stereo not given)	none
CN1CCCN(C(=O)Cc2c(Cl)cccc2Cl)c2nc3ccccc3nc21	none
O=C(c1ccc(C(=O)N2CCOCC2)nc1)N1CCOCC1	none
CCOC(=O)c1oc2cc(O)ccc2c(=O)c1-c1csc(C)n1	none
CC1(C)CC(NCc2ccc3c(c2)OCO3)CCO1 (stereo not given)	none
CC(C)CNC(=S)N1CCN(C)CC1	none
CCn1nnc(-c2ccccc2NC(=O)C(F)(F)F)n1	CYP2C19 inh 70
COc1ccc(C(C(=O)NC2CCCCC2)N(C(=O)CCCC(=O)Nc2ccccn2)c2ccc3c(c2)OCCO3)cc1 (stereo not given)	none
COC(=O)c1cc(CSc2nnc(NC3CCCCC3)s2)oc1C	none
CCOC(=O)c1cccc(NC(=O)CSc2nnc(COc3ccccc3)n2CC)c1	CYP2C9 inhib 63, CYP2C19 inh 58, Cav32 inh -6.1
COC(=O)C1=C(C)N(c2cccc(C(C)=O)c2)C(=O)C1	none
CCOC(=O)c1cc2sc(C)cc2n1CC(=O)NCc1ccc(F)cc1	CYP2C19 inh 72
Cc1cc(C(=O)OCC(=O)N2CCN(c3ccccc3)CC2)c2ccccc2n1	CYP2C9 act 2.8
CC(O)Cc1cn(CC(=O)N2CCN(C(=O)OC(C)(C)C)CC2)nn1 (stereo not given)	none (no result: CYP2C9 inhib, CYP2C19 inh, CYP2C19 act, CYP2C9 act)
CCOC(=O)C1CCCN(CCC(=O)Nc2ccccc2)C1 (stereo not given)	none
COc1ccc(CCNC2CC(=O)N(CCc3ccccc3)C2=O)cc1 (stereo not given)	CYP2C19 inh 70
c1ccc(Cn2nnc3c(N4CCN(Cc5ccc6c(c5)OCO6)CC4)ncnc32)cc1	CYP2C9 inhib 85, CYP2C19 inh 84
O=C(NCCCCc1ccccc1)C1CC(c2cc(C(F)(F)F)cc(C(F)(F)F)c2)=NO1 (stereo not given)	none (no result: CYP2C9 inhib, CYP2C19 inh, CYP2C19 act, CYP2C9 act)
Cc1ccc(C(=O)N2CCOCC2)cc1Cl	none
CCCCN1C(=O)c2ccc(C(=O)Nc3cccnc3)cc2C1=O	none
Cc1ccccc1NC(=S)NCc1ccc2c(c1)OCO2	CYP2C19 inh 90 (no result: Cav32 inh)
COC(=O)c1cc(Br)c(=O)n(CCc2ccc(O)cc2)c1	CYP2C19 inh 51.5
COc1cccc(N2CCN(Cc3nc(N)nc(N4CCCc5ccccc54)n3)CC2)c1	none
COc1cccc(N2CCN(CC(=O)Nc3nnc(-c4ccccc4)s3)CC2)c1	CYP2C9 inhib 78.0, CYP2C19 inh 50.4, Cav32 inh -5.17
Cc1ccc(CNC(=O)CN(C)S(=O)(=O)c2cccc3nsnc23)cc1	CYP2C19 inh 59 (no result: Cav32 inh)
